Data from PubChem BioAssay (Tox21).
Where “and” joins values, the source holds several entries; their conditions need not be identical. Equal entries are not always repeated. Results filed as inconclusive are left out. Entries that show only a call come without a potency. The source holds several records for some structures; these can differ, active in one and inactive in another. Calls of active or inactive are those of the source. The call rests on the fitted dose curve; in most records, active means well fitted curve in the direction sought with a large enough effect in the repeat runs; inconclusive means weak or mixed curves; inactive means no such curve, though single readings can be large; an effect the other way counts as inactive or inconclusive.

What was measured:
[1] = A CellTox Green Cytotoxicity Assay to monitor cytotoxicity in HepG2 cells - 16 hour (AID 1224876); conditions: CellTox Green fluorescence; series mostly up to 76.8 µM; further: nearly all actives have a fitted effect of over 45% in size; further: potency means the concentration at half of the fitted maximal effect
How it was run: (§1)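 Read-out is fluorescence of a cyanine dye excluded from live cells that stains DNA of dead HepG2 cells, with signal proportional to cytotoxicity. Plates were read at 0, 8, 16, 24, 32 and 40 h after compound addition.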

[2] = qHTS RealTime-Glo MT Cell Viability Assay in HepG2 cells - 32 hour (AID 1224877); conditions: RealTime-Glo luminescence; series mostly up to 76.8 µM; further: nearly all actives have a fitted effect of over 55% in size
How it was run: (§2)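 Luminescence read-out: viable HepG2 cells reduce a prosubstrate to a NanoLuc substrate, giving a signal proportional to live cell number. Reads taken at 0, 8, 16, 24, 32 and 40 h of compound exposure at 37 C.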

[3] = A CellTox Green Cytotoxicity Assay to monitor cytotoxicity in HepG2 cells - 24 hour (AID 1224878); conditions: CellTox Green fluorescence; series mostly up to 76.8 µM; further: nearly all actives have a fitted effect of over 45% in size; further: potency means the concentration at half of the fitted maximal effect
How it was run: as §1

[4] = A CellTox Green Cytotoxicity Assay to monitor cytotoxicity in HepG2 cells - 40 hour (AID 1224879); conditions: CellTox Green fluorescence; series mostly up to 76.8 µM; further: nearly all actives have a fitted effect of over 40% in size; further: potency means the concentration at half of the fitted maximal effect
How it was run: as §1

[5] = qHTS RealTime-Glo MT Cell Viability Assay in HEK293 cells - 0 hour (AID 1224880); conditions: RealTime-Glo luminescence; series mostly up to 76.8 µM; further: top concentration of the series differs between compounds; nearly all actives have a fitted effect of over 45% in size
How it was run: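 Cells were seeded together with NanoLuc luciferase and a prosubstrate that viable cells reduce to a luciferase substrate. After a 5 h incubation at 37 C/5% CO2, compounds were added and luminescence was measured repeatedly during 40 h of treatment.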

[6] = A CellTox Green Cytotoxicity Assay to monitor cytotoxicity in HEK293 cells - 32 hour (AID 1224881); conditions: CellTox Green fluorescence; series mostly up to 76.8 µM; further: nearly all actives have a fitted effect of over 40% in size; further: potency means the concentration at half of the fitted maximal effect
How it was run: (§3)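 Nonlytic real-time cytotoxicity: HEK293 + CellTox Green reagent plated, 5 h preincubation, pintool compound addition (23 nL in DMSO), 37 C for 40 h, fluorescence measured at successive time points.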

[7] = A CellTox Green Cytotoxicity Assay to monitor cytotoxicity in HepG2 cells - 0 hour (AID 1224882); conditions: CellTox Green fluorescence; series mostly up to 76.8 µM; further: nearly all actives have a fitted effect of over 35% in size; further: potency means the concentration at half of the fitted maximal effect
How it was run: as §1

[8] = A CellTox Green Cytotoxicity Assay to monitor cytotoxicity in HepG2 cells - 32 hour (AID 1224883); conditions: CellTox Green fluorescence; series mostly up to 76.8 µM; further: nearly all actives have a fitted effect of over 50% in size; further: potency means the concentration at half of the fitted maximal effect
How it was run: as §1

[9] = A CellTox Green Cytotoxicity Assay to monitor cytotoxicity in HEK293 cells - 8 hour (AID 1224884); conditions: CellTox Green fluorescence; series mostly up to 76.8 µM; further: nearly all actives have a fitted effect of over 35% in size; further: potency means the concentration at half of the fitted maximal effect
How it was run: as §3

[10] = qHTS RealTime-Glo MT Cell Viability Assay in HepG2 cells - 16 hour (AID 1224885); conditions: RealTime-Glo luminescence; series mostly up to 76.8 µM; further: nearly all actives have a fitted effect of over 50% in size
How it was run: as §2

| Structure (SMILES) | Potency [1] | outcome [2] | Potency [3] | Potency [4] | outcome [5] | Potency [6] | Potency [7] | Potency [8] | Potency [9] | outcome [10] |
| --- | --- | --- | --- | --- | --- | --- | --- | --- | --- | --- |
| Clc1ccc(Cl)cc1 | inactive | inactive | inactive | inactive | inactive | inactive | inactive | inactive | inactive | inactive |
| CC(C#N)CCC#N (centres undefined) | inactive | inactive | inactive | inactive | inactive | inactive | inactive | inactive | inactive | inactive |
| O=NN1CCCCCCC1 | inactive | inactive | inactive | inactive | inactive | inactive | inactive | inactive | inactive | inactive |
| CCOP(=S)(OCC)Oc1cnc2ccccc2n1 | inactive | inactive | inactive | inactive | inactive | inactive | inactive | inactive | inactive | inactive |
| CC(C)C1(C)N=C(c2nc3ccccc3cc2C(=O)O)NC1=O (centres undefined) | inactive | inactive | inactive | inactive | inactive | inactive | inactive | inactive | inactive | inactive |
| C1CN2CCN1CC2 | inactive and 21.9 µM (active) | inactive | inactive and 21.9 µM (active) | inactive and 21.9 µM (active) | inactive | inactive and 21.9 µM (active) | inactive and 21.9 µM (active) | inactive and 21.9 µM (active) | inactive and 21.9 µM (active) | inactive |
| CC(NC(C)(C)C)C(=O)c1cccc(Cl)c1 (centres undefined) | inactive | inactive | inactive | inactive | inactive | inactive | inactive | inactive | inactive | inactive |
| CC(=O)C=C(C)C | inactive | inactive | inactive | inactive | inactive | inactive | inactive | inactive | inactive | inactive |
| O=C(O)c1ccccn1 | inactive | inactive | inactive | inactive | inactive | inactive | inactive | inactive | inactive | inactive |
| CN1C(=O)CN=C(c2ccccc2)c2cc(Cl)ccc21 | inactive | inactive | inactive | inactive | inactive | inactive | inactive | inactive | inactive | inactive |
| CCCCOC(=O)c1ccccc1C(=O)OCCCC | inactive | inactive | inactive | inactive | inactive | inactive | inactive | inactive | inactive | inactive |
| CN(C)[C@@H]1C(=O)C(C(N)=O)=C(O)[C@@]2(O)C(=O)C3=C(O)c4c(O)cccc4[C@@](C)(O)[C@H]3C[C@@H]12 | inactive | inactive | inactive | inactive | inactive | inactive | inactive | inactive | inactive | inactive |
| C=CC(N)=O | inactive | inactive | inactive | inactive | inactive | inactive | inactive | inactive | inactive | inactive |
| COC(=O)NC(=S)Nc1ccccc1NC(=S)NC(=O)OC | inactive | inactive | inactive | inactive | inactive | inactive | inactive | inactive | inactive | inactive |
| ClCc1cccnc1 | inactive | inactive | inactive | inactive | inactive | inactive | inactive | inactive | inactive | inactive |
| CCOP(=S)(OCC)SCCSCC | inactive | inactive | inactive | inactive | inactive | inactive | inactive | inactive | inactive | inactive |
| c1cc2c3c(cccc3c1)CC2 | inactive | inactive | inactive | inactive | inactive | inactive and 49 µM (active) | inactive | inactive | inactive and 49 µM (active) | inactive |
| COC(=O)c1ccccc1N | inactive | inactive | inactive | inactive | inactive | inactive | inactive | inactive | inactive | inactive |
| COc1ccc2c3c1O[C@H]1[C@@H](O)C=C[C@H]4[C@@H](C2)N(C)CC[C@@]341 | inactive | inactive | inactive | 30.4 µM (active) and inactive | inactive | inactive | inactive | inactive | inactive | inactive |
| Cc1[nH]c(=O)n(C(C)(C)C)c(=O)c1Cl | inactive | inactive | inactive | inactive | inactive | inactive | inactive | inactive | inactive | inactive |
| O=[N+]([O-])c1ccc(Oc2ccc(Cl)cc2Cl)cc1 | inactive | inactive | inactive | inactive | inactive | inactive | inactive | inactive | inactive | inactive |
| CCOP(OCC)OCC | inactive | inactive | inactive | inactive | inactive | inactive | inactive | inactive | inactive | inactive |
| CC(C)(Cl)Cl | inactive | inactive | inactive | inactive | inactive | inactive | inactive | inactive | inactive | inactive |
| O=c1[nH]c(=O)[nH]c(=O)[nH]1 | inactive | inactive | inactive | inactive | inactive | inactive | inactive | inactive | inactive | inactive |
| COC(=O)NS(=O)(=O)c1ccc(N)cc1 | inactive | inactive | inactive | inactive | inactive | inactive | inactive | inactive | inactive | inactive |

| Structure (SMILES) | Potency [1] | outcome [2] | Potency [3] | Potency [4] | outcome [5] | Potency [6] | Potency [7] | Potency [8] | Potency [9] | outcome [10] |
| --- | --- | --- | --- | --- | --- | --- | --- | --- | --- | --- |
| CCCCCCCCCl | inactive | inactive | inactive | inactive | inactive | inactive | inactive | inactive | inactive | inactive |
| Cc1cc(Cl)ccc1O | inactive | inactive | inactive | inactive | inactive | inactive | inactive | inactive | inactive | inactive |
| Nc1ccc(Br)cc1 | inactive | inactive | inactive | inactive | inactive | inactive | inactive | inactive | inactive | inactive |
| CCCCN(CC)C(=O)SCCC | inactive | inactive | inactive | inactive | inactive | inactive | inactive | inactive | inactive | inactive |
| COC(=O)c1ccccc1C(=O)OC | inactive | inactive | inactive | inactive | inactive | inactive | inactive | inactive | inactive | inactive |
| BrCCBr | inactive | inactive | inactive | inactive | inactive | inactive | inactive | inactive | inactive | inactive |
| CC(C)NC(=O)N1CC(=O)N(c2cc(Cl)cc(Cl)c2)C1=O | inactive | inactive | inactive | inactive | inactive | inactive | inactive | inactive | inactive | inactive |
| Cn1cc(-c2ccccc2)c(=O)c(-c2cccc(C(F)(F)F)c2)c1 | inactive | inactive | inactive | inactive | inactive | inactive | inactive | inactive | inactive | inactive |
| CC1C=[C-]C=C1.[C-]#[O+].[C-]#[O+].[C-]#[O+].[Mn] | inactive | inactive | inactive | inactive | inactive | inactive | inactive | inactive | inactive | inactive |
| Cc1ccc([N+](=O)[O-])cc1C | inactive | inactive | inactive | inactive | inactive | inactive | inactive | inactive | inactive | inactive |
| Cc1ccc(N)cc1N | inactive | inactive | inactive | inactive | inactive | inactive | inactive | inactive | inactive | inactive |
| O=C1CCCN1 | inactive | inactive | inactive | inactive | inactive | inactive | inactive | – | inactive | inactive |
| CCC(C)(CC)c1cc(NC(=O)c2c(OC)cccc2OC)on1 | inactive | inactive | inactive | inactive | inactive | inactive | inactive | inactive | inactive | inactive |
| CC(C)=C[C@@H]1[C@@H](C(=O)OCc2coc(Cc3ccccc3)c2)C1(C)C | inactive | inactive | inactive | inactive | inactive | inactive | inactive | inactive | inactive | inactive |
| CC(C)C#N | inactive | inactive | inactive | inactive | inactive | inactive | inactive | – | inactive | inactive |
| O=c1n(Cl)c(=O)n(Cl)c(=O)n1Cl | inactive | inactive | inactive | inactive | inactive | inactive | inactive | – | inactive | inactive |
| CON(C)C(=O)Nc1ccc(Cl)c(Cl)c1 | inactive | inactive | inactive | inactive | inactive | inactive | inactive | – | inactive | inactive |
| Oc1ccccc1Cl | inactive | inactive | inactive | inactive | inactive | inactive | inactive | – | inactive | inactive |
| O=[N+]([O-])c1ccc([As](=O)(O)O)cc1 | inactive | inactive | inactive | inactive | inactive | inactive | inactive | – | inactive | inactive |
| CNC(=O)Oc1ccccc1OC(C)C | inactive | inactive | inactive | inactive | inactive | inactive | inactive | – | inactive | inactive |
| CN=C=S | inactive | inactive | – | inactive | inactive | inactive | inactive | inactive | inactive | inactive |
| COCCl | inactive | inactive | inactive | inactive | inactive | inactive | inactive | – | 22.7 µM (active) and inactive | inactive |
| ClCCBr | inactive | inactive | inactive | inactive | inactive | inactive | inactive | – | inactive | inactive |
| C[C@]12CC[C@H]3[C@@H](CC[C@@]45O[C@@H]4C(O)=C(C#N)C[C@]35C)[C@@H]1CC[C@@H]2O | inactive | inactive | inactive | inactive | inactive | inactive | inactive | – | inactive | inactive |
